# Experimental data: PubChem BioAssay
# “And” between values parts separate entries of the source, which are not always exact repeats. Equal entries are not always repeated. Records with an inconclusive call do not appear. The source made the active and inactive calls.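 How the source made its calls, unless noted: active means normalized viability below 100% at a tested concentration; inactive means the rest.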
# Columns and labels:
# [1] = growth inhibition of DIPG glioma cells, dose response, cell-based, SU-DIPG-XVII, MIPE5.0, CellTiter-Glo, qHTS (AID 1347060; cut-off not given, nearly all actives have AC50 up to about 26 µM;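 further: cells exposed to compound for 48 hours before viability readout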); conditions: SU-DIPG-XVII viability, CellTiter-Glo ATP luminescence
# [2] = growth inhibition of DIPG glioma cells, dose response, cell-based, JHH-DIPG-1, MIPE4.0, CellTiter-Glo, qHTS (AID 1347062; cut-off not given, nearly all actives have AC50 up to about 27 µM;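 further: cells exposed to compound for two days before readout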); conditions: JHH-DIPG-1 viability, CellTiter-Glo ATP luminescence
# [3] = growth inhibition of DIPG glioma cells, dose response, cell-based, SU-DIPG-XIII, MIPE5.0, CellTiter-Glo, qHTS (AID 1347064; cut-off not given, nearly all actives have AC50 up to about 23 µM;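 further: cells exposed to compound for 48 hours before the viability read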); conditions: SU-DIPG-XIII viability, CellTiter-Glo ATP luminescence
# [4] = JHH-DIPG-1 glioma cell viability, MIPE5.0 library, CellTiter-Glo luminescence, qHTS (AID 1347067; cut-off not given, nearly all actives have AC50 up to about 26 µM;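 further: cells exposed to compound for 48 hours before readout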); conditions: JHH-DIPG-1 glioma viability, CellTiter-Glo ATP luminescence
# [5] = SU-DIPG-XXV glioma cell viability, MIPE5.0 library, qHTS (AID 1347068; cut-off not given, nearly all actives have IC50 up to about 30 µM;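 further: cells exposed to compound for 48 hours before viability readout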)
# [6] = sensitizers of A549 cells to miR-34 induction, primary screen, imaging, A549 dox-inducible miR-34, nuclei and caspase counts (AID 1347080;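 active means compounds whose cell count with miR-34 switched on is under 0.7 times the count with it off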); conditions: A549 miR-34 inducible, Hoechst nuclei count, 48 h
# [7] = modifiers of HSF1 nuclear foci, imaging, Selleck Cancer Library (AID 1347162; in the data active means plate-normalised HSF1 focus index below about 0.46); conditions: human cells, at 10 µM; SSMD: measured here: HSF1 foci SSMD mean; cell count: measured here: cell number; plate-normalised HSF1 focus index: stronger effect = lower value
# [8] = survival rescue of mitochondrial mutant cells in low glucose, primary screen, MELAS cybrids, Rieske KO mouse fibroblasts, CellTiter-Glo (AID 1508586;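 active means mean z-score across replicates of 1.96 or higher in either the MELAS or the Rieske mutant cell line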;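 further: z relative to plate mean and SD of compound and empty wells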)
# [9] = ovarian cancer cell viability with rucaparib, profiling panel, oncology-focused library, rucaparib conditional (AID 1508598); conditions: patient-derived ovarian cancer cells, CellTiter-Glo viability, 144 h, stronger effect = lower value
# [10] = growth inhibition of DIPG glioma cells, dose response, cell-based, SU-DIPG-IV, MIPE4.0, CellTiter-Glo, qHTS (AID 1347063; cut-off not given, nearly all actives have AC50 up to about 30 µM;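 further: compound exposure lasted 48 hours before the viability readout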); conditions: SU-DIPG-IV viability, CellTiter-Glo ATP luminescence
# [11] = viability loss in pontine glioma line – cell-based, SU-DIPG-XXV, MIPE5.0, CellTiter-Glo, qHTS, dose response (AID 1347065; cut-off not given, nearly all actives have AC50 up to about 26 µM;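 further: cells exposed to compound for 48 hours before ATP readout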); conditions: CellTiter-Glo ATP luminescence
# [12] = SU-DIPG-VI glioma cell viability, MIPE4.0 library, CellTiter-Glo luminescence, qHTS (AID 1347066; cut-off not given, nearly all actives have AC50 up to about 30 µM;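 further: cells exposed to compound for 48 hours before readout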); conditions: CellTiter-Glo ATP luminescence
# [13] = stronger effect = lower value, cell number ratio, induced over uninduced
# [14] = measured here: relative caspase fold change +Dox/-Dox
# [15] = measured here: total cells with miR-34 induction, stronger effect = lower value
# [16] = measured here: total cells without miR-34 induction
# [17] = MELAS cybrid survival, CellTiter-Glo 48 h, stronger effect = higher value
# [18] = Rieske KO mouse fibroblast survival, CellTiter-Glo 72 h
# [19] = at 0.000305 µM, OCI-C5x cells, with rucaparib 10 µM, 100% = cells with rucaparib alone
# [20] = at 0.000305 µM, OCI-C5x cells, without rucaparib
# [21] = at 0.000305 µM, OCI-P5x cells, with rucaparib 20 µM, 100% = cells with rucaparib alone
# [22] = at 0.000305 µM, OCI-P5x cells, without rucaparib
# [23] = at 0.00122 µM, OCI-C5x cells, with rucaparib 10 µM, 100% = cells with rucaparib alone
# [24] = at 0.00122 µM, OCI-C5x cells, without rucaparib
# [25] = at 0.00122 µM, OCI-P5x cells, with rucaparib 20 µM, 100% = cells with rucaparib alone
# [26] = at 0.00122 µM, OCI-P5x cells, without rucaparib
# [27] = at 0.00488 µM, OCI-C5x cells, with rucaparib 10 µM, 100% = cells with rucaparib alone
# [28] = at 0.00488 µM, OCI-C5x cells, without rucaparib
# [29] = at 0.00488 µM, OCI-P5x cells, with rucaparib 20 µM, 100% = cells with rucaparib alone
# [30] = at 0.00488 µM, OCI-P5x cells, without rucaparib
# [31] = at 0.0195 µM, OCI-C5x cells, with rucaparib 10 µM, 100% = cells with rucaparib alone
# [32] = at 0.0195 µM, OCI-C5x cells, without rucaparib
# [33] = at 0.0195 µM, OCI-P5x cells, with rucaparib 20 µM, 100% = cells with rucaparib alone
# [34] = at 0.0195 µM, OCI-P5x cells, without rucaparib
# [35] = at 0.0781 µM, OCI-C5x cells, with rucaparib 10 µM, 100% = cells with rucaparib alone
# [36] = at 0.0781 µM, OCI-C5x cells, without rucaparib
# [37] = at 0.0781 µM, OCI-P5x cells, with rucaparib 20 µM, 100% = cells with rucaparib alone
# [38] = at 0.0781 µM, OCI-P5x cells, without rucaparib
# [39] = at 0.313 µM, OCI-C5x cells, with rucaparib 10 µM, 100% = cells with rucaparib alone
# [40] = at 0.313 µM, OCI-C5x cells, without rucaparib
# [41] = at 0.313 µM, OCI-P5x cells, with rucaparib 20 µM, 100% = cells with rucaparib alone
# [42] = at 0.313 µM, OCI-P5x cells, without rucaparib
# [43] = at 1.25 µM, OCI-C5x cells, with rucaparib 10 µM, 100% = cells with rucaparib alone
# [44] = at 1.25 µM, OCI-C5x cells, without rucaparib
# [45] = at 1.25 µM, OCI-P5x cells, with rucaparib 20 µM, 100% = cells with rucaparib alone
# [46] = at 1.25 µM, OCI-P5x cells, without rucaparib
# [47] = at 5 µM, OCI-C5x cells, with rucaparib 10 µM, 100% = cells with rucaparib alone
# [48] = at 5 µM, OCI-C5x cells, without rucaparib
# [49] = at 5 µM, OCI-P5x cells, with rucaparib 20 µM, 100% = cells with rucaparib alone
# [50] = at 5 µM, OCI-P5x cells, without rucaparib
structure (smiles),measurement,setting,value
COc1ccc(S(=O)(=O)Nc2cccnc2Nc2ccc(O)cc2)cc1,AC50,[1],263 nM (active)
same,AC50,[2],166 nM (active)
same,AC50,[3],468 nM (active)
same,AC50,[4],468 nM (active)
same,IC50,[5],10500 nM (active)
same,fold change,[6]; [13],1.24 (inactive)
same,fold change,[6]; [14],0.79
same,cell count,[6]; [15],1190
same,cell count,[6]; [16],962
same,SSMD,[7],1.94
same,cell count,[7],7150
same,plate-normalised HSF1 focus index,[7],1.07 (inactive)
same,z-score,[8]; [17],0.679 (inactive)
same,z-score,[8]; [18],-0.295
same,viability,[9]; [19],111% (inactive)
same,viability,[9]; [20],122% (inactive)
same,viability,[9]; [21],117% (inactive)
same,viability,[9]; [22],128% (inactive)
same,viability,[9]; [23],119% (inactive)
same,viability,[9]; [24],133% (inactive)
same,viability,[9]; [25],118% (inactive)
same,viability,[9]; [26],119% (inactive)
same,viability,[9]; [27],119% (inactive)
same,viability,[9]; [28],133% (inactive)
same,viability,[9]; [29],112% (inactive)
same,viability,[9]; [30],121% (inactive)
same,viability,[9]; [31],113% (inactive)
same,viability,[9]; [32],128% (inactive)
same,viability,[9]; [33],108% (inactive)
same,viability,[9]; [34],122% (inactive)
same,viability,[9]; [35],110% (inactive)
same,viability,[9]; [36],134% (inactive)
same,viability,[9]; [37],111% (inactive)
same,viability,[9]; [38],111% (inactive)
same,viability,[9]; [39],58.8% (active)
same,viability,[9]; [40],76.1% (active)
same,viability,[9]; [41],94.4% (active)
same,viability,[9]; [42],28.4% (active)
same,viability,[9]; [43],50% (active)
same,viability,[9]; [44],49.6% (active)
same,viability,[9]; [45],72.9% (active)
same,viability,[9]; [46],23% (active)
same,viability,[9]; [47],43.3% (active)
same,viability,[9]; [48],62% (active)
same,viability,[9]; [49],70.9% (active)
same,viability,[9]; [50],17.9% (active)
C[C@H]1[C@H](O)O[C@@H]2O[C@@]3(C)CC[C@H]4[C@H](C)CC[C@@H]1[C@@]24OO3,AC50,[1],2950 nM (active)
same,AC50,[10],2960 nM (active)
same,AC50,[3],4680 nM (active)
same,AC50,[11],7420 nM (active)
same,outcome,[12],inactive
O[C@@H](COc1cccc2ncccc12)CN1CCN(C2c3ccccc3[C@@H]3[C@H](c4ccccc42)C3(F)F)CC1 (some centres not stated),AC50,[1],20900 nM (active)
same,AC50,[10],16600 nM (active)
same,AC50,[3],23500 nM (active)
same,AC50,[11],13200 nM (active)
same,AC50,[4],23500 nM (active)
same,IC50,[5],18600 nM (active)
N#Cc1c(NC(=O)c2cccc3ccccc23)sc2c1CCCC2,AC50,[1],372 nM (active)
same,AC50,[10],418 nM (active)
same,AC50,[3],1320 nM (active)
same,AC50,[11],833 nM (active)
same,outcome,[12],inactive
same,AC50,[4],263 nM (active)
same,IC50,[5],235 nM (active)
same,fold change,[6]; [13],1.02 (inactive)
same,fold change,[6]; [14],0.427
same,cell count,[6]; [15],1320
same,cell count,[6]; [16],1290
same,z-score,[8]; [17],-0.44 (inactive) and 1.09 (inactive)
same,z-score,[8]; [18],0.237 and -1.54
same,viability,[9]; [19],117% (inactive)
same,viability,[9]; [20],105% (inactive)
same,viability,[9]; [21],96% (active)
same,viability,[9]; [22],102% (inactive)
same,viability,[9]; [23],129% (inactive)
same,viability,[9]; [24],120% (inactive)
same,viability,[9]; [25],95.3% (active)
same,viability,[9]; [26],109% (inactive)
same,viability,[9]; [27],113% (inactive)
same,viability,[9]; [28],109% (inactive)
same,viability,[9]; [29],102% (inactive)
same,viability,[9]; [30],97.3% (active)
same,viability,[9]; [31],108% (inactive)
same,viability,[9]; [32],116% (inactive)
same,viability,[9]; [33],98.6% (active)
same,viability,[9]; [34],103% (inactive)
same,viability,[9]; [35],118% (inactive)
same,viability,[9]; [36],109% (inactive)
same,viability,[9]; [37],97.5% (active)
same,viability,[9]; [38],102% (inactive)
same,viability,[9]; [39],119% (inactive)
same,viability,[9]; [40],110% (inactive)
same,viability,[9]; [41],105% (inactive)
same,viability,[9]; [42],100% (inactive)
same,viability,[9]; [43],72.9% (active)
same,viability,[9]; [44],106% (inactive)
same,viability,[9]; [45],65.1% (active)
same,viability,[9]; [46],34.2% (active)
same,viability,[9]; [47],49.6% (active)
same,viability,[9]; [48],64.5% (active)
same,viability,[9]; [49],58.3% (active)
same,viability,[9]; [50],18.2% (active)
